# PubChem BioAssay (Tox21)
# Where “and” joins values, the source holds several entries; their conditions need not be identical. Equal entries are not always repeated. Results filed as inconclusive are left out. A number with no mark means an inactive call. Calls of active or inactive are those of the source. Calls come from the whole dose curve.
# Assay: qHTS assay to identify small molecule agonists of the hypoxia (HIF-1) signaling pathway - cell viability counter screen (AID 1224844); note: nearly all actives have a fitted effect of over 50% in size
# Settings: HRE-bla ME-180 viability, CellTiter-Glo luminescence, 17 h; series mostly up to 76.8 µM; activity change, negative = cytotoxicity: at the top concentration
# Source text: National Center for Advancing Translational Sciences [NCATS]
# NIH Chemical Genomics Center [NCGC]
# U.S. Environmental Protection Agency [EPA]
# National Institutes of Environmental Health Sciences [NIEHS]
# National Toxicology Program [NTP]
# U.S. Food and Drug Administration [FDA]
# Hypoxia-inducible factor-1 (HIF-1) is the major hypoxia-regulated transcription factor that controls cellular responses to low oxygen concentration. HIF-1 is composed of two subunits: hypoxia responsive HIF-1-alpha and constitutively expressed HIF-1-beta, which is also known as aryl hydrocarbon receptor nuclear translocator. During hypoxic conditions, HIF-1-alpha heterodimerizes with HIF-1-beta and translocates into the nucleus where the HIF-1 complex binds to the hypoxia-response element (HRE) and activates expression of target genes such as VEGF (vascular endothelial growth factor). The HIF-1 pathway is essential to normal growth and development, and is involved in the pathophysiology of cancer, inflammation, and ischemia.
# Using a beta-lactamase reporter-gene under control of the hypoxia response element, a cell-based assay [CellSensor(TM) HRE-bla ME-180 from Life Technologies, Carlsbad, CA] was used to measure hypoxia-induced signaling. Tox21 10K library compounds were measured for their ability to induce the reporter gene activity. The cytotoxicity of the Tox21 compound library against HRE-bla ME-180 cell line was tested in parallel by measuring cell viability using CellTiter-Glo assay (Promega, Madison, WI) in the same assay wells.
# Tox21 Assay Protocol Summary:
# HRE-bla ME-180 cells were dispensed at 2,000 cells per well in 6 uL of assay medium containing 0.5% dialyzed FBS into black wall/clear-bottom 1536-well plates using a Multidrop Combi (Thermo Scientific, Waltham, MA) dispenser. After the assay plates were incubated at 37C and 5% CO2 for 5 hrs, 23 nL of compounds dissolved in DMSO, positive controls or DMSO only was transferred to each well of the assay plate using a Pintool station (Kalypsys, San Diego, CA). The assay plates were incubated at 37C and 5% CO2 for 17 hrs. One uL of LiveBLAzerTM B/G FRET substrate (CCF4-AM) (Life Technologies) was added to each well using a Flying Reagent Dispenser (FRD, Aurora Discovery, San Diego, CA). After 2 hr incubation at room temperature, fluorescence intensity (405 nm excitation, 460 nm and 530 nm emissions) was measured using an Envision plate reader (PerkinElmer, Shelton, CT). For cytotoxicity, 4 ul/well of CellTiter-Glo reagent was added into the assay plates using an FRD. After 30 min incubation at room temperature, the luminescence intensity was measured using a ViewLux plate reader (PerkinElmer).
# % is set by controls: 0 for no effect and ±100 for the full control effect; potency is the fitted concentration of half-maximal effect.
SMILES,Potency,"activity change, negative = cytotoxicity"
CC(C)(C)CC(C)(C)c1ccc(OCCOCC[N+](C)(C)Cc2ccccc2)cc1,19.5 µM (active) and 9.52 µM (active),–
CCCCCCCCCCCCCCCS(=O)(=O)Oc1ccccc1,–,-18.5% [at 35.3 µM]
CO[Si](CCCNc1ccccc1)(OC)OC,–,12.4%
CCCCCCCCCCCC[N+](C)(C)CCCCCCCCCCCC,21.9 µM (active),–
CSc1ccc(C(=O)c2[nH]c(=O)[nH]c2C)cc1,–,16.4% [at 35.3 µM]
CCCCc1oc2ccc(NS(C)(=O)=O)cc2c1C(=O)c1ccc(OCCCN(CCCC)CCCC)cc1,15.1 µM (active),–
COc1cccc2c1C(=O)c1c(O)c3c(c(O)c1C2=O)C[C@@](O)(C(=O)CO)C[C@@H]3O[C@H]1C[C@H](N)[C@H](O[C@@H]2CCCCO2)[C@H](C)O1,12 µM (active),–
CCCCCCCCCCCCCCCCCC[N+](C)(C)C,55.1 µM (active),–
CC(C)OC(=O)c1cc2c(OCC(O)CNC(C)(C)C)cccc2[nH]1 (stereo not given),–,-2.83% [at 35.3 µM]
CCc1oc2ccccc2c1C(=O)c1cc(Br)c(O)c(Br)c1,–,-21.8% [at 35.3 µM]
Clc1ccc2cc3ccccc3cc2c1,–,1.31%
COc1cccc(N)c1,–,10.5%
C[C@]12CCC(=O)C=C1CC[C@@H]1[C@@H]2[C@@H](O)C[C@@]2(C)[C@H]1CC[C@]2(O)C(=O)COC(=O)CCC(=O)O,–,6.25% [at 35.3 µM]
CC(=O)OCC(C)OC(C)=O (stereo not given),–,14.6%
O=S1(=O)CC(Cl)(Cl)C(Cl)(Cl)C1,3.89 µM (active),–
CCCCCCCCOC(=O)c1ccc(O)cc1,48.8 µM (active),–
CCCCCCCCCCCCCC[P+](CCCC)(CCCC)CCCC (tested in a mixture with another compound),15.6 µM (active),–
CCC(C)Nc1ccc(NC(C)CC)cc1 (stereo not given),12.5 µM (active),–
CCc1cc(SCc2sc(-c3ccc(C(F)(F)F)cc3)nc2CN2CCN(c3ccc(OC)cc3)CC2)ccc1OCC(=O)O,3.89 µM (active),–
C=C(C)C(=O)OCC[N+](C)(C)C,–,3.56%

SMILES,Potency,"activity change, negative = cytotoxicity"
COC(=O)c1cc(Cl)ccc1OC,–,1.45% [at 35.3 µM]
C=CC(=O)OCC(CO)(COCC(COC(=O)C=C)(COC(=O)C=C)COC(=O)C=C)COC(=O)C=C,2.16 µM (active),–
C=CC(=O)OCC(CO)(COC(=O)C=C)COC(=O)C=C,4.38 µM (active) and 17.4 µM (active),–
CC1=C(C(=O)OC(C)C)C(c2cccc([N+](=O)[O-])c2)C(C(=O)OC2CN(C(c3ccccc3)c3ccccc3)C2)=C(N)N1 (stereo not given),6.74 µM (active),–
NC(=O)CC[C@@H]1NC(=O)[C@H](Cc2ccccc2)NC(=O)[C@H](Cc2ccc(O)cc2)NC(=O)CCSSC[C@@H](C(=O)N2CCC[C@H]2C(=O)N[C@@H](CCCN=C(N)N)C(=O)NCC(N)=O)NC(=O)[C@H](CC(N)=O)NC1=O,–,7.14% [at 35.3 µM]
O=C(OCC1CO1)C1CCCCC1C(=O)OCC1CO1 (stereo not given),–,-26.5%
CCCN(CCC)C(=O)C(CCC(=O)OCCCN1CCN(CCOC(=O)Cc2c(C)n(C(=O)c3ccc(Cl)cc3)c3ccc(OC)cc23)CC1)NC(=O)c1ccccc1 (stereo not given),19 µM (active),–
O=C(O)c1cc(O)c2c(c1)C(=O)c1cccc(O)c1C2=O,–,5.32%
Oc1ccc2c(c1)-c1ccccc1C2,–,-14.3%
Nc1c2ccccc2nc2ccccc12,13.6 µM (active),–
CNC(=O)c1ccccc1,–,6.67%
O=c1c(-c2ccccc2)c1-c1ccccc1,13.4 µM (active),–
CCN(C(=O)c1cc(C)cc(OC[C@H](C)Nc2ccncc2)c1)C(C)C,–,-1.7% [at 35.3 µM]
[Cl][Au]([Cl])[Cl],3.89 µM (active),–
CC(C)(C)c1ccc(C(=O)CCCN2CCC(OC(c3ccccc3)c3ccccc3)CC2)cc1,19 µM (active),–
CC(C)(C)NC(=O)[C@@H]1C[C@@H]2CCCC[C@@H]2CN1C[C@@H](O)[C@H](Cc1ccccc1)NC(=O)[C@H](CC(N)=O)NC(=O)c1ccc2ccccc2n1,55.7 µM (active),–
CNc1ccc(O)cc1,21.8 µM (active),–
Clc1ccc2nsnc2c1NC1=NCCN1,–,1.76% [at 35.3 µM]
CC(C)=CCOc1ccc(/C=C/C(=O)c2ccc(OCC=C(C)C)cc2OCC(=O)O)cc1,–,19.1% [at 35.3 µM]
CC1=C(/C=C/C(C)=C/C=C/C(C)=C/C=O)C(C)(C)CCC1,30.7 µM (active),–
